In PubChem BioAssay (EPA / NIEHS):
Records with an inconclusive call do not appear. Where a structure was tested more than once in an assay, its records may differ in their call. Calls of active or inactive are those of the source. How the source made its calls, unless noted: active means hit-call score of the fitted dose curve at least 0.9, where 1 is the maximum; inactive means score below 0.9.

What was measured:
[1] = target: human RAR-related Orphan Receptor gamma (RORg), RORC (gene 6097) (UniProt P51449); assay: ATG_RORg_TRANS: Attagene TRANS-FACTORIAL HepG2 Assay for human RAR-related Orphan Receptor gamma (RORg) (AID 2283011; active means hit-call score of the fitted dose curve at least 0.9, where 1 is the maximum;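 on AC50: potency for induction of reporter transcripts above DMSO so activators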)
How it was run: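 Reporter transcripts from a transfected RORg-GAL4 chimera in HepG2 cells were quantified 24 h after dosing by RT-PCR, 6-FAM labelling, HpaI digestion and capillary electrophoresis; increases over DMSO baseline were fitted.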

[2] = target: Retinoic acid receptor RXR-alpha (Homo sapiens) (UniProt P19793); assay: ATG_RXRa_TRANS: Attagene TRANS-FACTORIAL HepG2 Assay for human Retinoid X Receptor alpha (RXRa) (AID 2283012; active means hit-call score of the fitted dose curve at least 0.9, where 1 is the maximum)
How it was run: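 Cells (HepG2) carried transiently transfected GAL4-responsive reporter units. Following a 24 h chemical incubation, reporter mRNA induction was read via RT-PCR fragment analysis; DMSO served as negative control and baseline.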

[3] = target: human Retinoid X Receptor beta (RXRb), RXRB (gene 6257) (UniProt P28702); assay: ATG_RXRb_TRANS: Attagene TRANS-FACTORIAL HepG2 Assay for human Retinoid X Receptor beta (RXRb) (AID 2283013; active means hit-call score of the fitted dose curve at least 0.9, where 1 is the maximum)
How it was run: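 Multiplexed TRANS reporter assay in HepG2; 24 h dosing; reporter mRNA by RT-PCR/CE fluorescence; gain-of-signal relative to DMSO.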

[4] = target: human Thyroid Receptor alpha (THRa1), THRA (gene 7067) (UniProt P10827); assay: ATG_THRa1_TRANS: Attagene TRANS-FACTORIAL HepG2 Assay for human Thyroid Receptor alpha (THRa1) (AID 2283014; active means hit-call score of the fitted dose curve at least 0.9, where 1 is the maximum)
How it was run: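 Transcripts from GAL4-UAS-driven reporters, measured after 24 h compound exposure by RT-PCR plus capillary electrophoresis of 6-FAM-labeled fragments, were fitted for gain of signal relative to DMSO. Cells: transiently transfected HepG2 expressing NR-Gal4 chimeras.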

[5] = read-out: E-selectin (Homo sapiens) (UniProt P16581); assay: BSK_3C_Eselectin: BioMAP Diversity Plus: 3C Assay for Eselectin Biomarker Activity (AID 2283015); conditions: primary human endothelial cells (HUVEC); actives raise or lower the signal
How it was run: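 E-selectin ELISA readout, fitted bidirectionally relative to DMSO, taken 24 h post-dosing in HUVEC cultures of the 3C system. Overt cytotoxicity tracked with sulforhodamine B staining of parallel wells.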

[6] = read-out: Interleukin-1 alpha (IL1a), IL1A (gene 3552); assay: BSK_BE3C_IL1a: BioMAP Diversity Plus: BE3C Assay for Interleukin-1 alpha (IL1a) Biomarker Activity (AID 2283016); conditions: primary human bronchial epithelial cells; actives raise or lower the signal
How it was run: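 Cultures of primary human bronchial epithelial cells receive test chemical. After 24 h, IL-1a is quantified by ELISA, while parallel wells are fixed in TCA and SRB-stained for total protein. Changes in either direction are fitted relative to DMSO.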

[7] = read-out: Monocyte Chemoattractant Protein-1 (MCP1), CCL2 (gene 6347); assay: BSK_4H_MCP1: BioMAP Diversity Plus: 4H Assay for Monocyte Chemoattractant Protein-1 (MCP1) Biomarker Activity (AID 2283018); conditions: primary human endothelial cells (HUVEC); actives raise or lower the signal
How it was run: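 Readout: MCP-1 ELISA on compound-treated HUVEC, sampled 24 h post-dosing. Baseline and negative control DMSO; bidirectional fit. Overt toxicity checked alongside by sulforhodamine B protein staining at time of biomarker measurement.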

[8] = read-out: Human Leukocyte Antigen - DR isotype (HLADR), HLA-DRA (gene 3122); assay: BSK_3C_HLADR: BioMAP Diversity Plus: 3C Assay for Human Leukocyte Antigen - DR isotype (HLADR) Biomarker Activity (AID 2283019); conditions: primary human endothelial cells (HUVEC); actives raise or lower the signal
How it was run: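 Bidirectional fitting against DMSO was applied to the HLA-DR ELISA signal from human umbilical vein endothelial cells, 24 h post-dose. Cytotoxicity came from parallel SRB total-protein staining; 3C proliferation was counted by SRB at 48 h.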

[9] = read-out: Monokine induced gamma interferon (MIG), CXCL9 (gene 4283); assay: BSK_3C_MIG: BioMAP Diversity Plus: 3C Assay for Monokine induced gamma interferon (MIG) Biomarker Activity (AID 2283021); conditions: primary human endothelial cells (HUVEC); actives raise or lower the signal;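 on AC50: MIG protein level measured by immunoassay in the treated endothelial cultures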
How it was run: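 After 24 h of treatment, human umbilical vein endothelial cultures (3C system) had their MIG biomarker level determined by ELISA, with DMSO serving as negative control.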

[10] = target: human Vitamin D Receptor (VDR), VDR (gene 7421) (UniProt P11473); assay: ATG_VDR_TRANS: Attagene TRANS-FACTORIAL HepG2 Assay for human Vitamin D Receptor (VDR) (AID 2283022; active means hit-call score of the fitted dose curve at least 0.9, where 1 is the maximum)
How it was run: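 Transactivation by an exogenous VDR-Gal4 chimera in transiently transfected HepG2 cells was measured as reporter transcript level 24 hours after chemical treatment. RT-PCR products were analysed by capillary electrophoresis and fitted in the positive direction relative to DMSO.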

[11] = BSK_3C_SRB: Viability Assessment in the BioMAP Diversity Plus: 3C Assay (AID 2283023); conditions: primary human endothelial cells (HUVEC);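 further: fitted both ways against DMSO so a hit may be signal rise or drop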
How it was run: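 Cytotoxicity readout in parallel HUVEC 3C cultures: after 24 h compound exposure, cells fixed with 10% TCA, stained with 0.1% SRB and read at 560 nm. Gain or loss relative to DMSO fitted.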

[12] = read-out: Matrix Metallopeptidase 1 (MMP1), MMP1 (gene 4312); assay: BSK_BE3C_MMP1: BioMAP Diversity Plus: BE3C Assay for Matrix Metallopeptidase 1 (MMP1) Biomarker Activity (AID 2283024); conditions: primary human bronchial epithelial cells; actives raise or lower the signal
How it was run: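 Dose cells, wait 24 h, run MMP1 ELISA; cells are human bronchial epithelial primaries. Both increases and decreases relative to DMSO counted.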

[13] = BSK_3C_Vis: BioMAP Diversity Plus: 3C Assay for Morphology Visualization (AID 2283025); conditions: primary human endothelial cells (HUVEC);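 further: fitted both ways so gain or loss versus DMSO counts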;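 on AC50: light microscopy image of cell morphology used as background control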
How it was run: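 Endothelial cells from human umbilical vein were treated with test chemicals for 24 h and inspected by light microscopy for changes in cell conformation.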

[14] = read-out: Pselectin, SELP (gene 6403); assay: BSK_4H_Pselectin: BioMAP Diversity Plus: 4H Assay for Pselectin Biomarker Activity (AID 2283026); conditions: primary human endothelial cells (HUVEC); actives raise or lower the signal
How it was run: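 Human vascular endothelium from umbilical vein; P-selectin measured by ELISA at 24 h post-dose, with cytotoxicity checked by sulforhodamine B total-protein staining in parallel cultures (0.1% SRB after 10% TCA fixation, read at 560 nm).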

[15] = BSK_4H_SRB: Viability Assessment in the BioMAP Diversity Plus: 4H Assay (AID 2283027); conditions: primary human endothelial cells (HUVEC);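 further: cells exposed to compound for 24 h before staining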;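 on AC50: curves fitted both ways versus DMSO so AC50 may be loss or gain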
How it was run: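 Human umbilical vein endothelial cells were dosed with chemical and, after 24 h, fixed with 10% TCA, stained with 0.1% sulforhodamine B, and read at 560 nm to give total protein as a cytotoxicity measure. Bidirectional fitting relative to DMSO control.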

[16] = BSK_BE3C_SRB: Viability Assessment in the BioMAP Diversity Plus: BE3C Assay (AID 2283028); conditions: primary human bronchial epithelial cells;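 on AC50: fitted both ways so AC50 may mark signal gain or loss versus DMSO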
How it was run: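 Cytotoxicity read-out: SRB (0.1%) staining of TCA-fixed (10%) human lung bronchial epithelial cells, absorbance 560 nm, 24 h post-dosing. Curves fitted both directions relative to DMSO.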

[17] = read-out: Thrombomodulin, THBD (gene 7056); assay: BSK_3C_Thrombomodulin: BioMAP Diversity Plus: 3C Assay for Thrombomodulin Biomarker Activity (AID 2283029); conditions: primary human endothelial cells (HUVEC); actives raise or lower the signal
How it was run: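 Thrombomodulin ELISA, human primary HUVEC, 24 h post-dose; data fitted in both directions relative to DMSO.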

[18] = read-out: Urokinase-type plasminogen activator receptor (uPAR), PLAUR (gene 5329); assay: BSK_4H_uPAR: BioMAP Diversity Plus: 4H Assay for Urokinase-type plasminogen activator receptor (uPAR) Biomarker Activity (AID 2283030); conditions: primary human endothelial cells (HUVEC); actives raise or lower the signal
How it was run: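 uPAR level read by ELISA on HUVEC cultures (BioMAP 4H) 24 h post-dosing, analyzed for gain or loss relative to DMSO. Parallel SRB staining assessed overt cytotoxicity.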

[19] = read-out: Monocyte Chemoattractant Protein-1 (MCP1), CCL2 (gene 6347); assay: BSK_3C_MCP1: BioMAP Diversity Plus: 3C Assay for Monocyte Chemoattractant Protein-1 (MCP1) Biomarker Activity (AID 2283017); conditions: primary human endothelial cells (HUVEC); actives raise or lower the signal
How it was run: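 MCP-1 was measured by ELISA 24 h after dosing in primary HUVEC 3C cultures and fitted in both directions relative to DMSO; cytotoxicity was checked by SRB total-protein staining in parallel wells.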

[20] = read-out: Interleukin-8 (IL8), CXCL8 (gene 3576); assay: BSK_3C_IL8: BioMAP Diversity Plus: 3C Assay for Interleukin-8 (IL8) Biomarker Activity (AID 2283020); conditions: primary human endothelial cells (HUVEC); actives raise or lower the signal
How it was run: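 Human vascular endothelial cells (umbilical vein) in the 3C system; IL-8 level detected by ELISA at 24 h post-dose, with DMSO as baseline.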

Measured: AC50

Chain of human Thyroid Receptor alpha (THRa1), THRA (gene 7067) (P10827 whole entry, looked up, the tested form may be a part): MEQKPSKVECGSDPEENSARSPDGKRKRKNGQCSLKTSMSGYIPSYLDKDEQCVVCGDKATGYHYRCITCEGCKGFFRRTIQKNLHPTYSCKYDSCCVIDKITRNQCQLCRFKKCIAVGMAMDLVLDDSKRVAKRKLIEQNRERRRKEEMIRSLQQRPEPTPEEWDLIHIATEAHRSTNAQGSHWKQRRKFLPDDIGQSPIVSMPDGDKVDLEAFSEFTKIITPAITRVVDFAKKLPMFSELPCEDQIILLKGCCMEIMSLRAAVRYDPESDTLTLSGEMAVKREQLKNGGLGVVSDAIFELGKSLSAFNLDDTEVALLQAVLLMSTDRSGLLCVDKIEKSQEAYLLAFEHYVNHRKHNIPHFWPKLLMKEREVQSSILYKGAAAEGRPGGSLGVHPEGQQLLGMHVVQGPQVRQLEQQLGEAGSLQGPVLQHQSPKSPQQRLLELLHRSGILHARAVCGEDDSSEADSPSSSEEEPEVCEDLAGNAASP
Chain of E-selectin (Homo sapiens) (P16581 whole entry, looked up): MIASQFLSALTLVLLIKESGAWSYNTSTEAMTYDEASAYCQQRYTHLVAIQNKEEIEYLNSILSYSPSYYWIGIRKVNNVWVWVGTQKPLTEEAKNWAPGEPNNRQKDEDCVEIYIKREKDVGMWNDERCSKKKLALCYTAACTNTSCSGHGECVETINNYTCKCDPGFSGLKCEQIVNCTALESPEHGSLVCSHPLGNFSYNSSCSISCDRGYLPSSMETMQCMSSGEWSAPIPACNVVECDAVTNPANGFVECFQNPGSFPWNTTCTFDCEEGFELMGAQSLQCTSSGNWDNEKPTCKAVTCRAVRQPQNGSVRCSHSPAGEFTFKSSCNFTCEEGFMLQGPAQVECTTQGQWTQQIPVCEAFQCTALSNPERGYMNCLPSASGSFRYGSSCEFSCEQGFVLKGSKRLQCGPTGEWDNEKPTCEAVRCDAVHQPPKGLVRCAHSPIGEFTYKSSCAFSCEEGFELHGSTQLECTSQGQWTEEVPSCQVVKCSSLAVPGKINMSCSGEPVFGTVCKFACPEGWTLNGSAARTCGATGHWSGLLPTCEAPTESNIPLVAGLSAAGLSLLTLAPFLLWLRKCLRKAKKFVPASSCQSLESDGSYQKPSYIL
Chain of Retinoic acid receptor RXR-alpha (Homo sapiens) (P19793 whole entry, looked up, the tested form may be a part): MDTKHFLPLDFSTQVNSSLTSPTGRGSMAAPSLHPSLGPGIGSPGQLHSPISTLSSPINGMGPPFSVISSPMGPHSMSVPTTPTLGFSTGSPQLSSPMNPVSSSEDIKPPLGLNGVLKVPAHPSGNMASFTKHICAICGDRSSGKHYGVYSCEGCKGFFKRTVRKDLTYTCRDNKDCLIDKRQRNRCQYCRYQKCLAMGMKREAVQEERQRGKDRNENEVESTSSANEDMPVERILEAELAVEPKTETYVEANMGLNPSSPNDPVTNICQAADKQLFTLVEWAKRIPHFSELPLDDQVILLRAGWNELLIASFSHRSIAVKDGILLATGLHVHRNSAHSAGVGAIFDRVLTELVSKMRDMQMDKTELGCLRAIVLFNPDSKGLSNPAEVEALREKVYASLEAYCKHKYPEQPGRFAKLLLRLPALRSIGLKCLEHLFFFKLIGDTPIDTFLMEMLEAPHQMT
Chain of human Vitamin D Receptor (VDR), VDR (gene 7421) (P11473 whole entry, looked up, the tested form may be a part): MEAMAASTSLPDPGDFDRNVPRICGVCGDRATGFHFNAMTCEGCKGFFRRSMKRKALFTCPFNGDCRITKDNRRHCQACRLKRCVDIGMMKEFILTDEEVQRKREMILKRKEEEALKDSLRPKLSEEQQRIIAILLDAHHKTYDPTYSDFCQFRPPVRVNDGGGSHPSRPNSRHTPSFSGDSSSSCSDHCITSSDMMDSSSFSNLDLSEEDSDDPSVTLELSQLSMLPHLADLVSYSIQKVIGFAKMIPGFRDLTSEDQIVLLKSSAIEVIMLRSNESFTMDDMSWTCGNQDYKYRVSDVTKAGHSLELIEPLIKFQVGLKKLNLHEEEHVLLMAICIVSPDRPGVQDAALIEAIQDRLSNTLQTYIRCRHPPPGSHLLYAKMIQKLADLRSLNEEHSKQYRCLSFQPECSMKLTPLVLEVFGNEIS
Chain of human RAR-related Orphan Receptor gamma (RORg), RORC (gene 6097) (P51449 whole entry, looked up, the tested form may be a part): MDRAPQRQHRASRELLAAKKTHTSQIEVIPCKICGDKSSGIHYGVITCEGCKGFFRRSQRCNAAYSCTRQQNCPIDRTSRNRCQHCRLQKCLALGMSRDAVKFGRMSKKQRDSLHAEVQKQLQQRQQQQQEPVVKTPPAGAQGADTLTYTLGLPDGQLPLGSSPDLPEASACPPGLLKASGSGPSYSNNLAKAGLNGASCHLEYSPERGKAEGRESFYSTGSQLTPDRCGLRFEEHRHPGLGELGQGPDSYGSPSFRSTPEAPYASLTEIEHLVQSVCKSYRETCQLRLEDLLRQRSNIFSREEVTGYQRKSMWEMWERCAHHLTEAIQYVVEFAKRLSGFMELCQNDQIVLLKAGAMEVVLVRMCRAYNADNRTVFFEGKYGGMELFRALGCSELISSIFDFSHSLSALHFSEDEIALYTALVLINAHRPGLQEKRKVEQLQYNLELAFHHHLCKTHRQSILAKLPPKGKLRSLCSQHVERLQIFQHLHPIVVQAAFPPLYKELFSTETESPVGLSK
Chain of human Retinoid X Receptor beta (RXRb), RXRB (gene 6257) (P28702 whole entry, looked up): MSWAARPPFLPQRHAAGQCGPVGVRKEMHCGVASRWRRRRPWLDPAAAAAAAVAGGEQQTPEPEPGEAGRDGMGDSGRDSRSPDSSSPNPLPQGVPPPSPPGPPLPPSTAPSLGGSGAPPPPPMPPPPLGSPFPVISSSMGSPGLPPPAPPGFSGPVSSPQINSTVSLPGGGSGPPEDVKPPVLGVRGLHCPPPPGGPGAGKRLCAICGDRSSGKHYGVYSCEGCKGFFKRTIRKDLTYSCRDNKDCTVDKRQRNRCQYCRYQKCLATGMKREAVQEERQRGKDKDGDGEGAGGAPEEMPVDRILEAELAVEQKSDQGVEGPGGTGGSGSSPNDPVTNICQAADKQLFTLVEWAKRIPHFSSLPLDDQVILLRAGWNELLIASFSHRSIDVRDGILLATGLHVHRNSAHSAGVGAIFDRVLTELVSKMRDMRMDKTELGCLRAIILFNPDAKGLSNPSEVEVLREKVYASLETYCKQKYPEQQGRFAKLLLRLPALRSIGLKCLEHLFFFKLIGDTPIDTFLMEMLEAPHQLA

CN(C[C@@H](CC[N+]12CCC(C3CCCCC3)(CC1)CC2)c1ccc(Cl)c(Cl)c1)C(=O)c1cc(C(F)(F)F)cc(C(F)(F)F)c1
active: [5] 27.5 µM | [6] 27.6 µM | [7] 27.2 µM | [8] 14.6 µM | [9] 33.6 µM | [11] 12.9 µM | [12] 23.5 µM | [13] 13.3 µM | [14] 29.2 µM | [15] 16.5 µM | [16] 13 µM | [18] 29.1 µM
inactive: [1] | [2] | [3] | [4] | [10] | [17]

CCCCCCCC[Si](OCC)(OCC)OCC
active: [3] 26.8 µM | [5] 17.5 µM | [19] 31.2 µM | [8] 23.3 µM | [11] 31.4 µM | [15] 32.8 µM | [17] 21 µM | [18] 33.2 µM
inactive: [2] | [3] | [4] | [6] | [9] | [10] | [12] | [13] | [14] | [16]

Cc1ccc2oc(CN(Cc3ccccc3)C(=O)Nc3c(F)cc(F)cc3F)c(-c3ccc(Cl)cc3)c2c1
not listed: [1] | [8]
inactive: all other assays above

CN1C(=O)CC[C@H]1c1cccnc1
not listed: [2] | [4] | [7] | [10] | [19] | [20]
inactive: all other assays above

Cc1cc2c(cc1C(F)(F)F)N(C(=O)Nc1ccc(Oc3cccnc3C)nc1)CC2
active: [8] 18.4 µM | [20] 0.889 µM | [13] 36.6 µM | [14] 8.67 µM | [16] 15.8 µM | [17] 5.4 µM
not listed: [2] | [10] | [19]
inactive: all other assays above

O=C(O)Cc1cc(I)c(Oc2ccc(O)c(I)c2)c(I)c1
active: [6] 25.5 µM | [12] 6.29 µM | [13] 14.5 µM | [18] 23.3 µM
not listed: [3] | [4] | [7]
inactive: all other assays above

O=C(O)c1ccccc1C(=O)OCc1ccccc1
not listed: [3] | [4] | [10] | [19] | [20]
inactive: all other assays above

CCCCCCCCCCCCO
inactive: [1] | [2] | [3] | [4] | [9] | [12] | [17]
active: [5] 31 µM | [6] 19.8 µM | [19] 31 µM | [8] 31.3 µM | [20] 36 µM | [11] 31.2 µM | [13] 38.4 µM | [14] 34.2 µM | [15] 31.1 µM | [16] 31.9 µM | [18] 30.9 µM

O=C(O)Cn1c(=O)n(Cc2ccc(Br)cc2F)c(=O)c2ccc(Cl)cc21
not listed: [3] | [4] | [7] | [20]
inactive: all other assays above

O=C1O[C@H]([C@@H](O)CO)C(O)=C1O
inactive: [1] | [2] | [3] | [4] | [5] | [6] | [8] | [9] | [11] | [12] | [13] | [14] | [15] | [16] | [17] | [18]
active: [2] 26.6 µM | [3] 35.9 µM

CC(C)(c1cc(Br)c(O)c(Br)c1)c1cc(Br)c(O)c(Br)c1
inactive: [2] | [3] | [4] | [10]
active: [5] 29 µM | [6] 5.72 µM | [19] 29.9 µM | [8] 27.2 µM | [9] 37.1 µM | [11] 29.6 µM | [12] 9.3 µM | [13] 37.8 µM | [14] 30.2 µM | [15] 28.7 µM | [16] 5.06 µM | [17] 8.15 µM | [18] 28.9 µM

CCCCCCCCCCCO
active: [1] 159 µM | [2] 179 µM | [3] 47.8 µM | [5] 32 µM | [8] 31 µM | [20] 28.6 µM | [10] 159 µM | [11] 31.3 µM
not listed: [7] | [19]
inactive: all other assays above

O=C1c2ccccc2C(=O)N1CCc1noc(-c2ccc(CN3CCCCCC3)s2)n1
active: [8] 26.7 µM | [14] 17.8 µM | [18] 22.8 µM
not listed: [3] | [10]
inactive: all other assays above
